# Hit rate of the full screen: of about 5,500 compounds, about 2,000 (36%) were called active. About 18% were inconclusive and are not listed. This is one part of the list. Unmarked numbers belong to inactive results. Cut-off read from the data, not from the text of the source: active = normalized growth mostly below about 0.91 (no sharp cut-off); inconclusive = no clear call, values can overlap the other calls; inactive = mostly above about 0.92.
# Assay: chemical genetic growth profiling, strain panel (AID 1159580);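 note: tested at 20 µM; growth read once vehicle control cultures reached saturation at 30 °C; 1 = growth at the plate median or of vehicle wells; lower values mean less growth of the strain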
# Settings: S. cerevisiae deletion strains, growth OD
# [1] = locus YDL101C, strain DUN1, stronger effect = lower value
# [2] = locus YGR078C, strain PAC10, stronger effect = lower value
# [3] = locus YHR030C, strain SLT2, stronger effect = lower value
# [4] = locus YJR075W, strain HOC1, stronger effect = lower value
# [5] = locus YMR263W, strain SAP30, stronger effect = lower value
# [6] = locus YMR307W, strain GAS1, stronger effect = lower value
# [7] = locus YNL153C, strain GIM3, stronger effect = lower value
# [8] = locus YNL322C, strain KRE1, stronger effect = lower value
# [9] = locus YPL241C, strain CIN2, stronger effect = lower value
# [10] = locus YAL040C, strain CLN3, stronger effect = lower value
# [11] = locus YCL061C, strain MRC1 (second series), stronger effect = lower value
# [12] = locus YDR363W, strain ESC2, stronger effect = lower value
# [13] = locus YER002W, strain NOP16, stronger effect = lower value
# [14] = locus YNL175C, strain NOP13, stronger effect = lower value
# [15] = locus YNL197C, strain WHI3, stronger effect = lower value
# [16] = locus YNL224C, strain SQS1, stronger effect = lower value
# [17] = locus YOR083W, strain WHI5 (second series), stronger effect = lower value
# [18] = locus YAR019C, strain CDC15, stronger effect = lower value
# [19] = locus YBL105C, strain PKC1, stronger effect = lower value
# [20] = locus YBR135W, strain CKS1, stronger effect = lower value
# [21] = locus YBR136W, strain MEC1, stronger effect = lower value
# [22] = locus YBR160W, strain CDC28, stronger effect = lower value
# [23] = locus YDL017W, strain CDC7, stronger effect = lower value
# [24] = locus YDL028C, strain MPS1, stronger effect = lower value
# [25] = locus YDL108W, strain KIN28, stronger effect = lower value
# [26] = locus YDL132W, strain cdc53, stronger effect = lower value
# [27] = locus YDL214C, strain PRR2, stronger effect = lower value
# [28] = locus YDR052C, strain DBF4, stronger effect = lower value
# [29] = locus YDR054C, strain cdc34, stronger effect = lower value
# [30] = locus YDR226W, strain ADK1, stronger effect = lower value
# [31] = locus YDR477W, strain SNF1, stronger effect = lower value
# [32] = locus YER123W, strain YCK3, stronger effect = lower value
# [33] = locus YER133W, strain GLC7, stronger effect = lower value
# [34] = locus YFL009W, strain cdc4, stronger effect = lower value
# [35] = locus YFL029C, strain CAK1, stronger effect = lower value
# [36] = locus YFR003C, strain YPI1, stronger effect = lower value
# [37] = locus YFR019W, strain FAB1, stronger effect = lower value
# [38] = locus YFR028C, strain CDC14, stronger effect = lower value
# [39] = locus YGR040W, strain KSS1, stronger effect = lower value
# [40] = locus YGR052W, strain FMP48, stronger effect = lower value
# [41] = locus YGR092W, strain DBF2, stronger effect = lower value
# [42] = locus YHR079C, strain IRE1, stronger effect = lower value
# [43] = locus YHR082C, strain KSP1, stronger effect = lower value
# [44] = locus YHR205W, strain SCH9, stronger effect = lower value
# [45] = locus YIL147C, strain SLN1, stronger effect = lower value
# [46] = locus YJL095W, strain BCK1, stronger effect = lower value
# [47] = locus YJL128C, strain PBS2, stronger effect = lower value
# [48] = locus YJL157C, strain FAR1, stronger effect = lower value
# [49] = locus YJR016C, strain ILV3, stronger effect = lower value
# [50] = locus YJR066W, strain TOR1 (second series), stronger effect = lower value
# [51] = locus YJR066W, strain TOR1, stronger effect = lower value
# [52] = locus YKL048C, strain ELM1, stronger effect = lower value
# [53] = locus YKL067W, strain YNK1, stronger effect = lower value
# [54] = locus YKL101W, strain HSL1, stronger effect = lower value
# [55] = locus YKL193C, strain SDS22, stronger effect = lower value
# [56] = locus YKL203C, strain TOR2, stronger effect = lower value
# [57] = locus YLR113W, strain HOG1, stronger effect = lower value
# [58] = locus YLR133W, strain CKI1, stronger effect = lower value
# [59] = locus YLR403W, strain SFP1, stronger effect = lower value
# [60] = locus YML070W, strain DAK1, stronger effect = lower value
# [61] = locus YMR001C, strain CDC5, stronger effect = lower value
# [62] = locus YMR205C, strain PFK2 (second series), stronger effect = lower value
# [63] = locus YMR277W, strain FCP1, stronger effect = lower value
# [64] = locus YNL006W, strain LST8, stronger effect = lower value
# [65] = locus YNL020C, strain ARK1, stronger effect = lower value
# [66] = locus YNL161W, strain CBK1, stronger effect = lower value
# [67] = locus YNL183C, strain NPR1, stronger effect = lower value
# [68] = locus YNL207W, strain RIO2, stronger effect = lower value
# [69] = locus YNL222W, strain SSU72, stronger effect = lower value
# [70] = locus YNL307C, strain MCK1 (second series), stronger effect = lower value
# [71] = locus YOL078W, strain AVO1, stronger effect = lower value
# [72] = locus YOL136C, strain PFK27, stronger effect = lower value
# [73] = locus YOR061W, strain CKA2, stronger effect = lower value
# [74] = locus YOR119C, strain RIO1, stronger effect = lower value
# [75] = locus YOR231W, strain MKK1, stronger effect = lower value
# [76] = locus YOR329C, strain SCD5, stronger effect = lower value
# [77] = locus YPL031C, strain PHO85, stronger effect = lower value
# [78] = locus YPL153C, strain RAD53, stronger effect = lower value
# [79] = locus YPL204W, strain HRR25, stronger effect = lower value
# [80] = locus YPL209C, strain IPL1, stronger effect = lower value
# [81] = locus YPL256C, strain CLN2, stronger effect = lower value
# [82] = locus YPR025C, strain CCL1, stronger effect = lower value
# [83] = locus YPR106W, strain ISR1, stronger effect = lower value
# [84] = locus YPR111W, strain DBF20, stronger effect = lower value
# [85] = strain NNK1, stronger effect = lower value
# [86] = strain TSCII, stronger effect = lower value
compound,measurement,setting,value
ON=C(c1cccs1)c1cccs1,normalized growth,"locus YAL013W, strain DEP1, stronger effect = lower value",0.947
same,normalized growth,"locus YBR229C, strain ROT2, stronger effect = lower value",0.94
same,normalized growth,[1],0.94
same,normalized growth,"locus YDL134C, strain PPH21, stronger effect = lower value",0.989
same,normalized growth,"locus YDR150W, strain NUM1, stronger effect = lower value",0.921
same,normalized growth,"locus YEL061C, strain CIN8, stronger effect = lower value",0.947
same,normalized growth,[2],0.928
same,normalized growth,[3],0.383 (active)
same,normalized growth,"locus YHR087W, strain rtc3, stronger effect = lower value",0.965
same,normalized growth,"locus YJR043C, strain POL32, stronger effect = lower value",0.944
same,normalized growth,[4],0.927
same,normalized growth,"locus YLR039C, strain RIC1, stronger effect = lower value",0.62 (active)
same,normalized growth,"locus YLR058C, strain SHM2 (second series), stronger effect = lower value",0.959
same,normalized growth,"locus YLR085C, strain ARP6, stronger effect = lower value",0.673 (active)
same,normalized growth,"locus YLR262C, strain YPT6, stronger effect = lower value",0.657 (active)
same,normalized growth,"locus YML094W, strain GIM5, stronger effect = lower value",0.903
same,normalized growth,"locus YMR219W, strain ESC1, stronger effect = lower value",0.963
same,normalized growth,[5],0.957
same,normalized growth,[6],0.657 (active)
same,normalized growth,"locus YNL128W, strain TEP1, stronger effect = lower value",1
same,normalized growth,[7],0.958
same,normalized growth,"locus YNL298W, strain CLA4 (second series), stronger effect = lower value",0.893
same,normalized growth,[8],0.924 (active)
same,normalized growth,"locus YNR030W, strain Alg12, stronger effect = lower value",0.895
same,normalized growth,"locus YOL006C, strain TOP1, stronger effect = lower value",0.896
same,normalized growth,"locus YPL055C, strain LGE1, stronger effect = lower value",0.941
same,normalized growth,[9],0.876
same,normalized growth,"locus YPR135W, strain CTF4, stronger effect = lower value",0.637 (active)
O=C1NC(=O)C(c2ccccc2[N+](=O)[O-])=C1Nc1ccc(O)c(Cl)c1,normalized growth,[10],0.951
same,normalized growth,[11],0.974
same,normalized growth,[12],0.964
same,normalized growth,[13],0.98
same,normalized growth,[4],1
same,normalized growth,[5],0.99
same,normalized growth,[6],1.04
same,normalized growth,[7],0.971
same,normalized growth,[14],0.953
same,normalized growth,[15],0.981
same,normalized growth,[16],0.996
same,normalized growth,[17],0.943
same,normalized growth,[9],0.982
O=C(Nc1ccccc1)Nc1ccc(Cl)cc1[N+](=O)[O-],normalized growth,[18],0.977
same,normalized growth,[19],0.973
same,normalized growth,[20],0.976
same,normalized growth,[21],0.977
same,normalized growth,[22],0.964
same,normalized growth,[23],0.975
same,normalized growth,[24],0.974
same,normalized growth,[1],0.987
same,normalized growth,[25],0.988
same,normalized growth,[26],0.962
same,normalized growth,[27],0.917
same,normalized growth,[28],0.968
same,normalized growth,[29],0.97
same,normalized growth,[30],0.968
same,normalized growth,[31],0.947
same,normalized growth,[32],0.92
same,normalized growth,[33],0.959
same,normalized growth,[34],0.961
same,normalized growth,[35],0.977
same,normalized growth,[36],0.989
same,normalized growth,[37],0.933
same,normalized growth,[38],0.974
same,normalized growth,[39],0.938
same,normalized growth,[40],1.01
same,normalized growth,[41],0.932
same,normalized growth,[3],0.721 (active)
same,normalized growth,[42],0.872
same,normalized growth,[43],0.926
same,normalized growth,[44],0.874
same,normalized growth,[45],0.972
same,normalized growth,[46],0.847
same,normalized growth,[47],0.958
same,normalized growth,[48],0.946
same,normalized growth,[49],0.972
same,normalized growth,[50],0.928
same,normalized growth,[51],0.903
same,normalized growth,[52],0.925
same,normalized growth,[53],0.93
same,normalized growth,[54],0.921
same,normalized growth,[55],0.968
same,normalized growth,[56],0.976
same,normalized growth,[57],0.888
same,normalized growth,[58],0.92
same,normalized growth,[59],0.944
same,normalized growth,[60],0.909
same,normalized growth,[61],0.977
same,normalized growth,[62],0.941
same,normalized growth,[63],0.974
same,normalized growth,[64],0.976
same,normalized growth,[65],0.909
same,normalized growth,[66],0.976
same,normalized growth,[67],0.906
same,normalized growth,[68],0.96
same,normalized growth,[69],0.985
same,normalized growth,[70],0.916
same,normalized growth,[71],0.97
same,normalized growth,[72],0.892
same,normalized growth,[73],0.956
same,normalized growth,[74],1.01
same,normalized growth,[75],0.835
same,normalized growth,[76],0.978
same,normalized growth,[77],0.948
same,normalized growth,[78],0.942
same,normalized growth,[79],0.925
same,normalized growth,[80],0.975
same,normalized growth,[81],0.809 (active)
same,normalized growth,[82],0.979
same,normalized growth,[83],0.975
same,normalized growth,[84],0.963
same,normalized growth,[85],0.952
same,normalized growth,[86],0.965
O=C(Nc1ccccc1)c1cc([N+](=O)[O-])ccc1Cl,normalized growth,[10],1.07
same,normalized growth,[11],0.989
same,normalized growth,[12],0.967
same,normalized growth,[13],0.972
same,normalized growth,[2],0.974
same,normalized growth,"locus YGR229C, strain SMI1, stronger effect = lower value",0.996
same,normalized growth,[14],0.996
same,normalized growth,[15],0.969
same,normalized growth,[16],0.976
same,normalized growth,[8],0.999
same,normalized growth,[17],0.958
same,normalized growth,[9],1
O=[N+]([O-])c1cc(Cl)cc([N+](=O)[O-])c1Nc1ccccc1,normalized growth,[18],0.924
same,normalized growth,[19],0.927
same,normalized growth,[20],0.916
same,normalized growth,[21],0.923
same,normalized growth,[22],0.918
same,normalized growth,[23],0.937
same,normalized growth,[24],0.925
same,normalized growth,[1],0.919
same,normalized growth,[25],0.935
same,normalized growth,[26],0.91
same,normalized growth,[27],0.986
same,normalized growth,[28],0.94
same,normalized growth,[29],0.893
same,normalized growth,[30],0.934
same,normalized growth,[31],0.949
same,normalized growth,[32],0.975
same,normalized growth,[33],0.977
same,normalized growth,[34],0.917
same,normalized growth,[35],0.929
same,normalized growth,[36],0.938
same,normalized growth,[37],0.963
same,normalized growth,[38],0.942
same,normalized growth,[39],0.963
same,normalized growth,[40],1.1
same,normalized growth,[41],0.89
same,normalized growth,[3],0.824 (active)
same,normalized growth,[42],0.976
same,normalized growth,[43],0.997
same,normalized growth,[44],0.965
same,normalized growth,[45],0.933
same,normalized growth,[46],0.921
same,normalized growth,[47],0.916
same,normalized growth,[48],0.957
same,normalized growth,[49],0.936
same,normalized growth,[50],0.946
same,normalized growth,[51],0.969
same,normalized growth,[52],0.93
same,normalized growth,[53],0.982
same,normalized growth,[54],0.96
same,normalized growth,[55],0.932
same,normalized growth,[56],0.989
same,normalized growth,[57],0.923
same,normalized growth,[58],0.954
same,normalized growth,[59],0.992
same,normalized growth,[60],0.987
same,normalized growth,[61],0.929
same,normalized growth,[62],0.998
same,normalized growth,[63],0.936
same,normalized growth,[64],0.926
same,normalized growth,[65],0.928
same,normalized growth,[66],0.92
same,normalized growth,[67],0.992
same,normalized growth,[68],0.935
same,normalized growth,[69],0.936
same,normalized growth,[70],0.943
same,normalized growth,[71],0.922
same,normalized growth,[72],0.981
same,normalized growth,[73],0.968
same,normalized growth,[74],1.03
same,normalized growth,[75],0.962
same,normalized growth,[76],0.926
same,normalized growth,[77],0.948
same,normalized growth,[78],0.965
same,normalized growth,[79],0.946
same,normalized growth,[80],0.933
same,normalized growth,[81],0.972
same,normalized growth,[82],0.922
same,normalized growth,[83],0.949
same,normalized growth,[84],0.934
same,normalized growth,[85],0.954
same,normalized growth,[86],0.915
